# Measured values: the supplement of paper PMC10849652
# About 8,800 targets were measured; listed, in parts, are those with a hit and a random draw of the rest. About 0.5% of all pairs of compound and target were hits. Unmarked numbers belong to inactive results.
# How the values were obtained:
# Assay in all cases: log2 fold change, soluble protein after heating vs DMSO (PISA); higher = thermal stabilisation; K562 lysate, 10 uM; active = over 0.2 and 3.5 SD of the protein, either way, in both replicates (recomputed)
# [1] = compound: CCCS(=O)(=O)Nc1ccc(F)c(C(=O)c2c[nH]c3ncc(-c4ccc(Cl)cc4)cc23)c1F [vemurafenib]
# Outline: (§1)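 Values give the log-two fold change in thermal stability against solvent controls, from duplicates. Crude K562 extract at 1 mg/mL protein, made by dounce homogenisation in PBS pH 7.4 with 1 mM MgCl2, was treated with 10 μM compound for 30 min. After 3 min heating across 48°C-58°C, aliquots were pooled, adjusted to 0.5% NP-40 at 4°C and centrifuged at 21,000xg for 90 min. The supernatant was measured by TMTpro 16plex LC-MS/MS with channel sums equalised.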
# [2] = compound: CCCS(=O)(=O)Nc1ccc(F)c(C(=O)c2c[nH]c3ncc(Cl)cc23)c1F
# Outline: as §1
# [3] = compound: CCN(CCCOc1ccc2c(Nc3cc(CC(=O)Nc4cccc(F)c4)[nH]n3)ncnc2c1)CCOP(=O)(O)O [barasertib]
# Outline: as §1
# [4] = compound: CC[C@@H]1C(=O)N(C)c2cnc(Nc3ccc(C(=O)NC4CCN(C)CC4)cc3OC)nc2N1C1CCCC1
# Outline: as §1
# [5] = compound: CC[C@@H]1C(=O)N(C)c2cnc(Nc3ccc(C(=O)N[C@H]4CC[C@H](N5CCN(CC6CC6)CC5)CC4)cc3OC)nc2N1C(C)C [volasertib]
# Outline: as §1
# [6] = compound: CCn1c(C(=O)N(C2CC2)C2CC2)cc2c3c(ncn3C)c(Nc3cc(C)n(C)n3)nc21
# Outline: as §1
# [7] = compound: CCn1cc(-c2ccnc3[nH]c(-c4cccc(CN(C)C)c4)cc23)c(-c2ccc(NC(=O)N(C)C)cc2)n1
# Outline: as §1
# [8] = compound: CN1CCC(CNc2ccc3ncc(-c4cccc(OC(F)(F)F)c4)n3n2)CC1
# Outline: as §1
# [9] = compound: CN1CCN(CCOc2cc(OC3CCOCC3)c3c(Nc4c(Cl)ccc5c4OCO5)ncnc3c2)CC1 [saracatinib]
# Outline: as §1
# [10] = compound: CN1CCN(c2nc(C3=C(c4c[nH]c5ccccc45)C(=O)NC3=O)c3ccccc3n2)CC1 [sotrastaurin]
# Outline: as §1
# [11] = compound: CN1CC[C@H](c2c(O)cc(O)c3c(=O)cc(-c4ccccc4Cl)oc23)[C@H](O)C1 [alvocidib]
# Outline: as §1
# [12] = compound: CN1CCc2c(c3ccccc3n2Cc2ccc(C(=O)NO)cc2)C1 [Tubastatin A]
# Outline: as §1
# [13] = compound: CNC(=O)C1=CC=CC=C1NC2=NC(=NC=C2Cl)NC3=C(C=C(C=C3)N4CCOCC4)OC
# Outline: as §1
# [14] = compound: CNC(=O)c1ccc(Nc2ncc(C(F)(F)F)c(NCc3nccnc3N(C)S(C)(=O)=O)n2)cc1 [defactinib]
# Outline: as §1
# [15] = compound: CNc1nc(-c2ccc3c(N)n[nH]c3c2)cc(N2C[C@@H](C(=O)NC3CCCCC3)CC[C@H]2C)n1
# Outline: as §1
# [16] = compound: COC(=O)N[C@@H](C)CNc1nccc(-c2cn(C(C)C)nc2-c2cc(Cl)cc(NS(C)(=O)=O)c2F)n1 [encorafenib]
# Outline: as §1
# [17] = compound: COC(=O)[C@H](CCSC)NC(=O)C1=C(C=C(C=C1)NC[C@H](CS)N)C2=CC=CC=C2
# Outline: as §1
# [18] = compound: COc1cc(Nc2ncc3c(n2)-c2ccc(Cl)cc2C(c2c(F)cccc2OC)=NC3)ccc1C(=O)O [alisertib]
# Outline: as §1
# [19] = compound: COc1cc2nc(-c3cc(F)ccc3O)nc(N[C@@H]3CNC[C@H]3C(C)(C)O)c2cc1OC
# Outline: as §1
# [20] = compound: COc1cc2ncnc(Nc3ccc(F)c(Cl)c3)c2cc1OCCCN1CCOCC1 [gefitinib]
# Outline: as §1
# UniProt Q15723, sequence (Q15723 whole entry, looked up): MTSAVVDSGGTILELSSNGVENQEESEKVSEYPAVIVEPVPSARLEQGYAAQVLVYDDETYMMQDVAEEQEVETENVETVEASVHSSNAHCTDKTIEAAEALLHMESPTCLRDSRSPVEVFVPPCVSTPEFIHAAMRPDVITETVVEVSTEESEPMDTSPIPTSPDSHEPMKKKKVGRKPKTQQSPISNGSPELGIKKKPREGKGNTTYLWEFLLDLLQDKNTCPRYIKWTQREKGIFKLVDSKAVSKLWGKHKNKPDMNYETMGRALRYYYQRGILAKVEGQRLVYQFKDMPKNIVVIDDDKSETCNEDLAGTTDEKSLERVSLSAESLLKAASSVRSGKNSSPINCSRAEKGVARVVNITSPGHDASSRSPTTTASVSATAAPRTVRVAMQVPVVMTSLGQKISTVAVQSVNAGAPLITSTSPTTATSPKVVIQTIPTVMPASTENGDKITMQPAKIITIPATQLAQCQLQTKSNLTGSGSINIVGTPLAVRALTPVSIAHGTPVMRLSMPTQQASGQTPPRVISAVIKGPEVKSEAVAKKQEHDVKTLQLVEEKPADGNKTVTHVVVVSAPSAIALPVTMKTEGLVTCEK
# UniProt P04406, sequence (P04406 whole entry, looked up): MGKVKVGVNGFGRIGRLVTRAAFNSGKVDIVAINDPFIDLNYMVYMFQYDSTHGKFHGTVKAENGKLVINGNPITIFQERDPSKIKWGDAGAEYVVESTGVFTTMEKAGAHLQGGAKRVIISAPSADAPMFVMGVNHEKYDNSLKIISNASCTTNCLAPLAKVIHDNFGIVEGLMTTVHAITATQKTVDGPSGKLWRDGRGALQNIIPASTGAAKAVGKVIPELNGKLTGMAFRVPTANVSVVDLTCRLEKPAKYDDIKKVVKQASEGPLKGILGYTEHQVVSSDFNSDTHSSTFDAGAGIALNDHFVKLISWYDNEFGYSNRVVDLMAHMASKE
# UniProt Q6Y7W6, sequence (Q6Y7W6 whole entry, looked up): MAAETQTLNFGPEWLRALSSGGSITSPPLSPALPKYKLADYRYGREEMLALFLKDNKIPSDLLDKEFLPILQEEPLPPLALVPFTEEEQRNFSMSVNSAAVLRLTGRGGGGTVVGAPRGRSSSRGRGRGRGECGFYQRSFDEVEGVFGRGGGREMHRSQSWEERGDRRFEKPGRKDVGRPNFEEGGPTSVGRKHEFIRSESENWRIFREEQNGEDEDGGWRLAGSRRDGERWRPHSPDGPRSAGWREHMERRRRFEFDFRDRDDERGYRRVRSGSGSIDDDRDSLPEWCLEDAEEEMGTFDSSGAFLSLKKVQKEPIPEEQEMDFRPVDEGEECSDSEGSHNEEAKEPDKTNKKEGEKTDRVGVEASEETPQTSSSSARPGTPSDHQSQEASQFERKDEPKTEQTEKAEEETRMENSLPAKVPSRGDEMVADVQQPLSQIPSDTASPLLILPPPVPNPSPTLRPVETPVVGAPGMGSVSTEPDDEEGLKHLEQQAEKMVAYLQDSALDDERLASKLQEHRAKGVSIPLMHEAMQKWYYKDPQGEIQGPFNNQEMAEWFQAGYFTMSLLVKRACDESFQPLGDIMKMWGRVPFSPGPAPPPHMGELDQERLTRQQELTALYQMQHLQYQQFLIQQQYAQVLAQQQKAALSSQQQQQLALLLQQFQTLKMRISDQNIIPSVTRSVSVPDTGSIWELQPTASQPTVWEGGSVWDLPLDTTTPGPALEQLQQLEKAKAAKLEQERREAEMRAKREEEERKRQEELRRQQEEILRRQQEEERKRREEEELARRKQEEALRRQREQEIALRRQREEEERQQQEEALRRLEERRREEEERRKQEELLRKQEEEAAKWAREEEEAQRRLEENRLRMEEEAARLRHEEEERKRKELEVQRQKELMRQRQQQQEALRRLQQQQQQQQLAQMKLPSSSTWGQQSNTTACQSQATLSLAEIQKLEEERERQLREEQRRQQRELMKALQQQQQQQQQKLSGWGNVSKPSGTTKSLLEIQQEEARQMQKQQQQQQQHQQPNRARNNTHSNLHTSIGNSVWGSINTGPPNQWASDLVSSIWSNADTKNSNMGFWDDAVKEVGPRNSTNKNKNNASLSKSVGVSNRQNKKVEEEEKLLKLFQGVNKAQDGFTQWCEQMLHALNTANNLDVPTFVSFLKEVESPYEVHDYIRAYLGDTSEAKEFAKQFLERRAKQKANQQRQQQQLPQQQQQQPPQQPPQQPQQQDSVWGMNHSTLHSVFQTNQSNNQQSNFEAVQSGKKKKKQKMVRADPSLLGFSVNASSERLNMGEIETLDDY
# UniProt O60645, sequence (O60645 whole entry, looked up): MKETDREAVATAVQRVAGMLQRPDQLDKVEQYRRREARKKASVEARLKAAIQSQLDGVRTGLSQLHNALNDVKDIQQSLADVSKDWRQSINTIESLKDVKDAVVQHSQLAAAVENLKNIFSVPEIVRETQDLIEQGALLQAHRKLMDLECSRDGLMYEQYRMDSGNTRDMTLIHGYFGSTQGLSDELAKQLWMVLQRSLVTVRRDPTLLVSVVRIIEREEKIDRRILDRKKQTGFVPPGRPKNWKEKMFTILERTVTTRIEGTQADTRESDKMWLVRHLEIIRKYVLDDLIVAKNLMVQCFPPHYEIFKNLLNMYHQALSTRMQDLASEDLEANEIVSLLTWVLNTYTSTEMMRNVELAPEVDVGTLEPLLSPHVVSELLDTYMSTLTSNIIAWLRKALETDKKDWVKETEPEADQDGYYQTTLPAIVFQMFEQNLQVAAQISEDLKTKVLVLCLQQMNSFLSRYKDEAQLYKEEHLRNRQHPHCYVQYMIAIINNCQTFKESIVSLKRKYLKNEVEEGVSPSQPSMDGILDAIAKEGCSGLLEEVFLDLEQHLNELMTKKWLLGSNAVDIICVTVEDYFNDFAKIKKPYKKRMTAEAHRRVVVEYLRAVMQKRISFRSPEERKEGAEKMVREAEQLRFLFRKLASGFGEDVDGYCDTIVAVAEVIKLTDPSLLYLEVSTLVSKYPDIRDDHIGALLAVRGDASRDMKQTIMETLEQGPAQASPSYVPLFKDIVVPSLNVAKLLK
# UniProt Q92538, sequence (Q92538 whole entry, looked up): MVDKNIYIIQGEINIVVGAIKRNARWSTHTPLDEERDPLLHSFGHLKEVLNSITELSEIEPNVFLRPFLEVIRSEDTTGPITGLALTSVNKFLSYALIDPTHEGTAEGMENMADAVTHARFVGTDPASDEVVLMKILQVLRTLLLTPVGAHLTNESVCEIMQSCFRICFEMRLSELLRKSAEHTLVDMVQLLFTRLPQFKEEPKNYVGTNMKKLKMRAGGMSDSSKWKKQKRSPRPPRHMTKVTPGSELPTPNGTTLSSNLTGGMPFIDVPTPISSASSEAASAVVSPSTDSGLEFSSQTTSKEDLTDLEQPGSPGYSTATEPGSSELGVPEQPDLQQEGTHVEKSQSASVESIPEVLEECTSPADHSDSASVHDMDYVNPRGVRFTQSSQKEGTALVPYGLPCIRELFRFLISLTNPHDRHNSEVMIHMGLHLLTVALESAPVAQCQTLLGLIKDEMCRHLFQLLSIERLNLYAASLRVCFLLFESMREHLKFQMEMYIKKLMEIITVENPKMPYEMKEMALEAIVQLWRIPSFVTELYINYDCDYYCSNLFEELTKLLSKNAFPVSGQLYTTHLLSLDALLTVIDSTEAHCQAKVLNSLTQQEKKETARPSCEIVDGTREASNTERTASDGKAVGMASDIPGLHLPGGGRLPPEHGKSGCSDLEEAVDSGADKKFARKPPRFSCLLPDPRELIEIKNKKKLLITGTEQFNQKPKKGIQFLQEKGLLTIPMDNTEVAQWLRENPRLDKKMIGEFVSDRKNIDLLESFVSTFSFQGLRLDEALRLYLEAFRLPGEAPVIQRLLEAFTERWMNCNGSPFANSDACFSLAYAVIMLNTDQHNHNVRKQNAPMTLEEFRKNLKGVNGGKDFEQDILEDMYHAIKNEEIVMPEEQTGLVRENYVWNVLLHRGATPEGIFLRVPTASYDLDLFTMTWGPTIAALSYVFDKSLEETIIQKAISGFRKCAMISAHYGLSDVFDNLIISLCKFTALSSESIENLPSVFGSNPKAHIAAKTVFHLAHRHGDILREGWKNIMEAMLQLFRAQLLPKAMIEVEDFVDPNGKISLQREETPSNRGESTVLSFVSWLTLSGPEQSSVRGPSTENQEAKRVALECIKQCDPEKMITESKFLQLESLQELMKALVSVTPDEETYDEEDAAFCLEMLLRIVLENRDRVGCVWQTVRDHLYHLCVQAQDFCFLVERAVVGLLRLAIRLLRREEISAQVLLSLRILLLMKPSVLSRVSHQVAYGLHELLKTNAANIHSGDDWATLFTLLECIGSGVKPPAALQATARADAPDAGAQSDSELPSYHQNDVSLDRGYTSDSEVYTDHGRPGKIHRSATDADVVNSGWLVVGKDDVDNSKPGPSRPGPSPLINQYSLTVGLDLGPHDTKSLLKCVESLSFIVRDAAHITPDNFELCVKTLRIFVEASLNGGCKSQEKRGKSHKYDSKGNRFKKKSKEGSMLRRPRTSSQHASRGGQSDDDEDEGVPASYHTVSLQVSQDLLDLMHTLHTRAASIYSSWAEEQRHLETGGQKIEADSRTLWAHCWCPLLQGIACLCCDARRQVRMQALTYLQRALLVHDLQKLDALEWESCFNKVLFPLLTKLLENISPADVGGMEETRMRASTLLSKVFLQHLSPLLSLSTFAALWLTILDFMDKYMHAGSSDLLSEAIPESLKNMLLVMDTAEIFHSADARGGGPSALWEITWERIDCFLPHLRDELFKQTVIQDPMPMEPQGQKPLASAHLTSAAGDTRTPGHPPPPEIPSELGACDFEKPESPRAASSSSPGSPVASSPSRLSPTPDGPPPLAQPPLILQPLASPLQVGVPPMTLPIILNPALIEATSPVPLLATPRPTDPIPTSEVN
Target,log2 fold change [1],log2 fold change [2],log2 fold change [3],log2 fold change [4],log2 fold change [5],log2 fold change [6],log2 fold change [7],log2 fold change [8],log2 fold change [9],log2 fold change [10],log2 fold change [11],log2 fold change [12],log2 fold change [13],log2 fold change [14],log2 fold change [15],log2 fold change [16],log2 fold change [17],log2 fold change [18],log2 fold change [19],log2 fold change [20]
FADS3 (UniProt Q9Y5Q0),0.066,0.149,0,0.119,-0.103,0.023,-0.957 (active),0.343,0.152,-0.057,-0.051,0.1,-0.047,0.198,-0.08,0.097,0.096,0,0,0.063
EFCAB14 (UniProt O75071),0.022,0.001,-0.01,0.039,0.008,-0.042,-0.058,0.047,0.023,0.005,-0.056,0.077,0.01,-0.007,-0.058,0.038,-0.086,0.063,0.012,-0.131
EXOC3 (UniProt O60645),0.049,0.021,0.02,-0.081,-0.086,0.045,-0.057,-0.001,0.004,0.03,0.011,-0.063,0.009,0.031,-0.037,0.001,0.07,0.032,-0.023,-0.001
GAPDH (UniProt P04406),-0.031,0.002,-0.016,-0.006,-0.002,-0.009,0.042,-0.032,0,-0.01,0.01,0.046,0,0.012,0.018,-0.045,-0.006,-0.039,-0.001,-0.026
GBF1 (UniProt Q92538),0.023,0.04,0.087,-0.004,-0.05,0.006,-0.011,-0.046,-0.011,0.019,0,-0.041,0.032,0.007,0.004,0.036,-0.031,0.002,-0.008,-0.03
"EED, A0A5F9ZI63",-0.019,0.034,-0.029,0.005,0.015,-0.012,-0.047,0.049,0.026,0.031,-0.007,-0.026,0.039,0.003,0.036,0.004,0.063,-0.01,0.013,-0.025
ENGASE (UniProt Q8NFI3),0.034,0.05,0.003,0,-0.035,-0.031,0.028,0.052,-0.019,-0.008,-0.144,-0.02,0.043,-0.011,0.02,0.018,-0.056,0.025,-0.015,0.018
FBLL1 (UniProt A6NHQ2),0.081,0.019,0.107,0.003,-0.041,-0.014,-0.307 (active),0.046,-0.075,0.056,-0.009,-0.049,-0.036,0.047,0.081,0.042,0.056,0.012,0.005,0.035
ELF2 (UniProt Q15723),-0.022,-0.056,-0.123,0.005,0.042,0.031,0.086,-0.078,-0.023,-0.004,0.023,0.016,0.024,-0.013,-0.062,0.028,0.038,-0.101,-0.06,0.047
ESYT2 (UniProt H7BXI1),-0.047,-0.044,0.046,-0.065,-0.036,-0.009,0.037,-0.068,0.033,-0.003,0.02,0.038,-0.02,0.001,-0.072,0.053,-0.1,-0.003,0.029,-0.006
FYB1 isoform 3 (UniProt O15117),-0.056,-0.011,-0.003,0.043,-0.026,-0.018,0.072,-0.101,0.007,0.008,-0.012,-0.001,0.013,0.033,0.065,-0.005,-0.035,-0.012,-0.014,-0.029
GIGYF2 (UniProt Q6Y7W6),-0.001,-0.017,0.049,0.093,-0.05,-0.001,0.028,-0.055,0.009,-0.001,-0.028,-0.164,0.052,0.017,0.019,0.092,-0.063,0.028,0.013,0.005
FBXO9 (UniProt Q9UK97),-0.025,0.007,0.116,0.135,-0.012,-0.015,0.049,-0.083,-0.013,0.021,0.099,-0.006,-0.015,0.104,0.037,0.078,-0.042,-0.011,-0.402 (active),0.04
"EEF1A1, A0A087WVQ9",0.011,0.047,-0.069,0.027,-0.003,-0.026,-0.016,-0.12,0.077,0.013,-0.005,-0.102,0.042,0.062,0.071,0.011,0.115,-0.073,0.026,-0.054
FBXO38 (UniProt Q6PIJ6),-0.042,-0.024,0.052,-0.121,0.037,0.028,0.006,0.036,-0.039,0.027,-0.008,-0.043,-0.616 (active),0.019,0.01,-0.004,-0.038,-0.015,-0.062,0.056
FARSB (UniProt Q9NSD9),-0.009,0.006,0.018,0.003,-0.024,0.016,0,-0.018,0.022,0.095,0.003,-0.056,-0.012,-0.014,-0.012,-0.029,0.067,0.002,0.005,-0.013
